Results from PMC7819943, “Rice protein-binding microarrays: a tool to detect cis-acting elements near promoter regions in rice”.
Whole data set: some 39,000 sequences, median “fluorescence intensity (a.u.)” near 4,300, cut for the highest 2% near 39,000. Shown is part of a subset that was picked to be rich in the highest values.

These sequences were tested against T1, OsSMF1 (Oryza sativa, UniProt Q6ZLB0 1-436) (assay: protein-binding microarray (RPBM); PBS, 2% BSA, 51.3 ng/ul salmon testes DNA, 50 uM zinc acetate, 200 nM TF, 25 C, 1 h; high values mean tight binding). Conditions: protein: recombinant; tags: N-terminal polyhistidine and DsRed monomer fusion (pET32a); chain copies: 2; label: CyDye5-dUTP incorporated in the synthesized complementary strand; 3' TTTTT single-stranded linker to array surface; dsDNA, one strand shown.
T1 sequence: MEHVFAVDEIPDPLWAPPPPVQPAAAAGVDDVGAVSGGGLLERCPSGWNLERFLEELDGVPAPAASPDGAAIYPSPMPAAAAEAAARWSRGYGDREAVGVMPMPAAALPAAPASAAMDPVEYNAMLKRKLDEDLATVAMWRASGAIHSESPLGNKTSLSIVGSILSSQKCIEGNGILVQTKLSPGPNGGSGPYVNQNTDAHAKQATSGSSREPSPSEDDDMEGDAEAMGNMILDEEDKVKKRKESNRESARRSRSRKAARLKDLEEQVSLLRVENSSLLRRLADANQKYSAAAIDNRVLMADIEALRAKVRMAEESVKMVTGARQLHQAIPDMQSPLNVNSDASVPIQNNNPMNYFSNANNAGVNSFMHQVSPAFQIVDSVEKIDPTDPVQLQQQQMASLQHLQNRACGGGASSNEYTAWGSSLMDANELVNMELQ
Outline: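 Transcription factors, each fused N-terminally to a polyhistidine tag and DsRed, were expressed in E. coli BL21-CodonPlus and purified on Ni–NTA. A custom Agilent array was made double-stranded by primer extension with Cy5-dUTP and blocked with 2% BSA. It was incubated with 200 nM protein in PBS, 2% BSA, salmon testes DNA and 50 µM zinc acetate at 25 °C for 1 h, then washed. The binding signal is per-feature fluorescence intensity (arbitrary units) read on an Axon 4000B scanner.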
“TGCAGATGGTGCTGTGAAAGCTCTTGAACAGCAGGAAGGTCGGAGTCACCTAGTGCAG” was tested, and the binding signal was 43400 fluorescence intensity (a.u.).
With “GCAGAGGAACCTTGGTAGTAGTATTTGGTTTCTCAGAAGTCGGAGTCACCTAGTGCAG” the binding signal was 52600 fluorescence intensity (a.u.).
In the case of “TTCAAGTCCAACCTCGGCCACATGCTCCGCCTCCGCCTCGCGGAGTCACCTAGTGCAG”, the binding signal is reported as 3780 fluorescence intensity (a.u.).
With “TACAACTACGGCCCTCCGCAGCCACAGGCGCCGCCGCCGCCGGAGTCACCTAGTGCAG” the binding signal was 3340 fluorescence intensity (a.u.).
With “CAGTTCTTAAACTTGTAAAGTTGTGTCATATACCACATTACGGAGTCACCTAGTGCAG” the binding signal was 39600 fluorescence intensity (a.u.).
In the case of “AGAGAGAGCGTGGGTGGGGTGGGTGCTCTGGGTGACTGGGCGGAGTCACCTAGTGCAG”, the binding signal is reported as 6040 fluorescence intensity (a.u.).
“GGCGGCGGCGGAGAAGGAGAGGCCGCCCGCCGCGTGGCGCCGGAGTCACCTAGTGCAG” was tested, and the binding signal was 6420 fluorescence intensity (a.u.).
For “CTTGTCGCATCTGAACGTGTCGAGTCACACCTGTGTGTTACGGAGTCACCTAGTGCAG”, the binding signal was 8330 fluorescence intensity (a.u.).
With “ATTTGTCTTATGTATATGCTGTATAGGATCTATGGACGCCCGGAGTCACCTAGTGCAG” the binding signal was 3520 fluorescence intensity (a.u.).
For “GCGCGCCGTCGTGGCGCTGGCGGCCACCACGGTGGTCACCCGGAGTCACCTAGTGCAG”, the binding signal was 4120 fluorescence intensity (a.u.).
In the case of “TTGTACAGCAGCGTGCTTCCATATGAGGAAATCCACTTCTCGGAGTCACCTAGTGCAG”, the binding signal is reported as 44200 fluorescence intensity (a.u.).
With “GAGTTACCACGAGATGACACGTAGGATAAAGAGCTTTGAACGGAGTCACCTAGTGCAG” the binding signal was 8600 fluorescence intensity (a.u.).
“TTTAATTCAAATGCCAGCTAAGCGCTACGTCAACCCTACACGGAGTCACCTAGTGCAG” was tested, and the binding signal was 15500 fluorescence intensity (a.u.).
For “TATGGGGCCGTGATATTCAATGTGATGTGCATACAGCATGCGGAGTCACCTAGTGCAG”, the binding signal was 3720 fluorescence intensity (a.u.).
“AAGCTCCCCGGCCAGGCCGCCATCGGCCACGTGAGGTACTCGGAGTCACCTAGTGCAG” was tested, and the binding signal was 4540 fluorescence intensity (a.u.).
With “TCTTCAAACTTCCAACTTTTCCATCACATCAAAACTTTCCCGGAGTCACCTAGTGCAG” the binding signal was 3340 fluorescence intensity (a.u.).
In the case of “AGGCGGTTTTGGCTGATGTGGCGTCTACGTGGCTTGTTTGCGGAGTCACCTAGTGCAG”, the binding signal is reported as 25300 fluorescence intensity (a.u.).
“CTGACGAATATACAGGAGGGAACCGAATGGCGCGCAATTGCGGAGTCACCTAGTGCAG” was tested, and the binding signal was 21700 fluorescence intensity (a.u.).
“TCGTCCGATCCCCTAGCGTGGCCACCGATCCGCCCGTCCCCGGAGTCACCTAGTGCAG” was tested, and the binding signal was 3230 fluorescence intensity (a.u.).
With “ATTTGGGCGGCAAGCTGACGTGGCACACGGCGTCATGACTCGGAGTCACCTAGTGCAG” the binding signal was 18100 fluorescence intensity (a.u.).
“TGCATCACACGTACACATCTATCCATCGATCCAGTCCGCCCGGAGTCACCTAGTGCAG” was tested, and the binding signal was 4610 fluorescence intensity (a.u.).
With “GAGGGCGGTTTTGCTGATGTGGCGTTGACGTGGCGATGTTCGGAGTCACCTAGTGCAG” the binding signal was 27700 fluorescence intensity (a.u.).
In the case of “AAAATTATGTTGTCATTTTAATATATTTGAATAATACATTCGGAGTCACCTAGTGCAG”, the binding signal is reported as 3560 fluorescence intensity (a.u.).
With “TACCACTATCGGAAGTTTTGGTTGTGACGTCCACAATTCCCGGAGTCACCTAGTGCAG” the binding signal was 3760 fluorescence intensity (a.u.).
With “CATATATATCTGACTAAAACGGTATATGTTGCACGTAGTGCGGAGTCACCTAGTGCAG” the binding signal was 3360 fluorescence intensity (a.u.).
“CTCTCCTCCTTTCTTCTCCAAGTCAACAGTTCCTACGCTACGGAGTCACCTAGTGCAG” was tested, and the binding signal was 3360 fluorescence intensity (a.u.).
With “CGTGTGTAACTTTGGAACCTGCCACGGGAGAGCGAATTCCCGGAGTCACCTAGTGCAG” the binding signal was 25500 fluorescence intensity (a.u.).
In the case of “CATCTCCATTCTTTCATCCTCATCTCTAATGGAGAATTTCCGGAGTCACCTAGTGCAG”, the binding signal is reported as 3920 fluorescence intensity (a.u.).
In the case of “GATTGATGAGGCCGCAAAGCCTGGCTGCCTGCCTGCTTCTCGGAGTCACCTAGTGCAG”, the binding signal is reported as 54300 fluorescence intensity (a.u.).
With “CTCCATCTCGCAGTCGCAGTGCCAGCTAAGGCCTTGTACACGGAGTCACCTAGTGCAG” the binding signal was 3240 fluorescence intensity (a.u.).
For “CCGCCTTGCGTGGCTGAACTTCTTCTGATGGTCCCCGCCTCGGAGTCACCTAGTGCAG”, the binding signal was 3290 fluorescence intensity (a.u.).
With “CTCGCTGCTTCGCCCGCCACGTCACCCTCCTCCTCCTCCCCGGAGTCACCTAGTGCAG” the binding signal was 62000 fluorescence intensity (a.u.).
“ATGTCGTAGCTTTTAATTATATACTACTATAAATTTGATTCGGAGTCACCTAGTGCAG” was tested, and the binding signal was 43700 fluorescence intensity (a.u.).
With “CCCTGGGTGGTTTTGGAGGTGGTTTTGGTTGACGTGGCGCCGGAGTCACCTAGTGCAG” the binding signal was 21400 fluorescence intensity (a.u.).
For “TGCCCGGCTCGGCTACCCCGTCGCCACCGCCGTTCGTTTCCGGAGTCACCTAGTGCAG”, the binding signal was 3190 fluorescence intensity (a.u.).
For “TGCTTCCCCTGTTCTGATCACCTGCGCACACGGGTGCTCACGGAGTCACCTAGTGCAG”, the binding signal was 49200 fluorescence intensity (a.u.).
“GGACACACACCCACACGCGCATCCATCCATCCATCCATCCCGGAGTCACCTAGTGCAG” was tested, and the binding signal was 3220 fluorescence intensity (a.u.).
For “TCTGTACCAAACTCAATTTTAGAATTCAGAGATCCAATAACGGAGTCACCTAGTGCAG”, the binding signal was 40000 fluorescence intensity (a.u.).
“ATTGTACACAACAAATTGAAATTTTCAATTCAACTTTTAACGGAGTCACCTAGTGCAG” was tested, and the binding signal was 43200 fluorescence intensity (a.u.).
“CGCATTGAGCCATTTACACTACACACACAGCCCCAGATTCCGGAGTCACCTAGTGCAG” was tested, and the binding signal was 3420 fluorescence intensity (a.u.).
With “ATTTAGTGCTAAATATGTAGTTTCATGATACATCATGTTACGGAGTCACCTAGTGCAG” the binding signal was 3850 fluorescence intensity (a.u.).
With “TTGACCGCTTGACGCGGAGCTCCCCGCCGGCCTCCTCCCCCGGAGTCACCTAGTGCAG” the binding signal was 4540 fluorescence intensity (a.u.).
For “TGTAAACTTTTATGATCATTTAGGAGCTCTGGACAGTAATCGGAGTCACCTAGTGCAG”, the binding signal was 18200 fluorescence intensity (a.u.).
In the case of “TCCTCCAGATGTTACAGTCTCCGAATTTCAGTGATGTCACCGGAGTCACCTAGTGCAG”, the binding signal is reported as 11800 fluorescence intensity (a.u.).
“AAAGGCCACGCCTTTGCCTCGTCAGTTATCTCTTCGTTTCCGGAGTCACCTAGTGCAG” was tested, and the binding signal was 5220 fluorescence intensity (a.u.).
“CCGCGGCCACCTGGCCTACCTCGCCTCTCCCGTGGGCCCCCGGAGTCACCTAGTGCAG” was tested, and the binding signal was 3240 fluorescence intensity (a.u.).
